# In PubChem BioAssay AID588728 (Vanderbilt Specialized Chemistry Center, 2011):
# Activity calls are given as the source filed them.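 Rule for the calls: active = compound at 10 µM that moves glutamate potency by over twofold either way, or clearly lowers or raises peak response; inactive = the rest.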
# Biological target: Metabotropic glutamate receptor 3 (Rattus norvegicus) (UniProt P31422)
# Assay: mGluR5 PAM selectivity profiling against rat mGluR3, glutamate response modulation, fold shift by Tl+ flux in HEK/GIRK cells (AID 588728)
# Conditions: HEK/GIRK rat mGluR3, thallium flux, glutamate CRC fold shift, at 10 µM; Emax: measured here: glutamate max response with compound
# Metabotropic glutamate receptor 3 (Rattus norvegicus), sequence (P31422 whole entry, looked up): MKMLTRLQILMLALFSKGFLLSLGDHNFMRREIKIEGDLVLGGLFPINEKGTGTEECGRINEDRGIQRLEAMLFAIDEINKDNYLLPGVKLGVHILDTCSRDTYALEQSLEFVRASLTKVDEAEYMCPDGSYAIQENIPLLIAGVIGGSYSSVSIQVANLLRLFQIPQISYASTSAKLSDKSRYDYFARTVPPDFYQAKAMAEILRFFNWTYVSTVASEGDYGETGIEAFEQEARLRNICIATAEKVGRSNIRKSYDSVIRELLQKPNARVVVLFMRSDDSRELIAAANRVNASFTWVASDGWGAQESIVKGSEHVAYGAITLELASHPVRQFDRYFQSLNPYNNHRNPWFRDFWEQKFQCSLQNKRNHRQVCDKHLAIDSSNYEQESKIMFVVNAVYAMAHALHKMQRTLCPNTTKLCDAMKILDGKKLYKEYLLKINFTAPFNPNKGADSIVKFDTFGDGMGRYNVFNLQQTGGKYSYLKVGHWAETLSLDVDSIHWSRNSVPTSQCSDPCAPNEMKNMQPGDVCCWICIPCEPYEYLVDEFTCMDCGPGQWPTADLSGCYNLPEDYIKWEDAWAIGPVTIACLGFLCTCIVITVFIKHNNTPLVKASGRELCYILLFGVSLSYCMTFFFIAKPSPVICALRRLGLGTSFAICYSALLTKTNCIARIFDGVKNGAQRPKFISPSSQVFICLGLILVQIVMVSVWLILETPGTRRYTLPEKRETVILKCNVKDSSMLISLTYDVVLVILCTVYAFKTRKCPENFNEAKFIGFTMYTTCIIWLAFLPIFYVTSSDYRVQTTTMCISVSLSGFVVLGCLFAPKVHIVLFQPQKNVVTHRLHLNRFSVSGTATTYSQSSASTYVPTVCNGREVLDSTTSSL
smiles,measurement,value
CC1(NC(=O)c2ccc(C#Cc3cccc(F)c3)cn2)COC1,Emax,84%
same,fold shift,0.85 (inactive)
C[C@@H](NC(=O)c1ccc(C#Cc2cccc(F)c2)cn1)C(C)(C)O,Emax,89%
same,fold shift,0.95 (inactive)
